Test [1] has as its target Serine/threonine-protein kinase PAK 6 (Homo sapiens) (UniProt Q9NQU5). The following applies: at 1 µM.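 Note: values are mean percent inhibition of PAK6 kinase.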
The test system of test [2] is Tyrosine-protein kinase ABL1 (Homo sapiens), P00519 [E255K]. To be noted: at 0.1 µM.
For test [3] the test system is unchanged. The following applies: at 1 µM.
Test [4] concerns Tyrosine-protein kinase ABL1 (Homo sapiens), P00519 [H396P]. To be noted: at 0.1 µM.
Test [5] has the same test system. To be noted: at 1 µM.
Test [6] has as its system Tyrosine-protein kinase ABL1 (Homo sapiens), P00519 [M351T]. To be noted: at 0.1 µM.
Test [7] has the same test system. The following applies: at 1 µM.
Test [8] has as its system Tyrosine-protein kinase ABL1 (Homo sapiens), P00519 [Q252H]. To be noted: at 0.1 µM.
The test system is the same in test [9]. To be noted: at 1 µM.
In test [10] the test system is Tyrosine-protein kinase ABL1 (Homo sapiens), P00519 [T315I]. The following applies: at 0.1 µM.

Among the data in ChEMBL document CHEMBL1961873, “Compounds: GSK PKIS; Assays: Nanosyn kinase panel” (2012) are inhibition values, retold here.

SMILES strings stand for the structures.

Chain of Serine/threonine-protein kinase PAK 6 (Homo sapiens) (Q9NQU5 whole entry, looked up): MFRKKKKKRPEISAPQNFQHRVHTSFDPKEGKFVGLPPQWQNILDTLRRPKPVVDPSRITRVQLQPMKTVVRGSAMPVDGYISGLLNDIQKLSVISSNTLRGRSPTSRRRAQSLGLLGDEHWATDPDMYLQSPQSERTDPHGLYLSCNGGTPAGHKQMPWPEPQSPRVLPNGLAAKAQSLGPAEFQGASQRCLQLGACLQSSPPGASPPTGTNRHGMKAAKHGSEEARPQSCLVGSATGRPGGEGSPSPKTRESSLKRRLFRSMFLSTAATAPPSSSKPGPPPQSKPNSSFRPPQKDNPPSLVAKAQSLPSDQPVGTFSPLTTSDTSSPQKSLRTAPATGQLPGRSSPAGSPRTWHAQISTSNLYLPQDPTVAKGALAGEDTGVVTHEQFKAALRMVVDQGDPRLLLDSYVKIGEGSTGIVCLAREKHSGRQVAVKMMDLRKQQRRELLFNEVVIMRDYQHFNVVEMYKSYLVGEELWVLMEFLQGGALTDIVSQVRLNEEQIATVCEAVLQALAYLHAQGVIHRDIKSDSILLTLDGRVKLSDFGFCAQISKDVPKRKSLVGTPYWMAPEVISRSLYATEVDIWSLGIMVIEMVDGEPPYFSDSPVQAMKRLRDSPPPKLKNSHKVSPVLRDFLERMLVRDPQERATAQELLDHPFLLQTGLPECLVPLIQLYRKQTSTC

The term inhibition denotes the drop in the measured response relative to a control, in per cent. Take `CCS(=O)(=O)c1ccc(OC)c(Nc2ncc(-c3cccc(-c4ccccc4F)c3)o2)c1`: the inhibition was 1.97% in test [1]; 40.6% in test [2]; 84.4% in [3]; 34.5% in [4]; 82% in test [5]; 44.6% in test [6]. Further, the inhibition in test [7] was 86.9%; in test [8] it was 37.9%; in [9], 84.6%; in test [10], 1.82%.

In the case of `CN(c1ccc(NC(=O)Nc2c(Cl)cccc2Cl)cc1)c1ccnc(Nc2cccc(CS(C)(=O)=O)c2)n1`, the inhibition in test [1] came to 0.99%; in [2], 8.03%; in test [3], 35.9%; in test [4], 30%; in test [5] it was 69.3%; in test [6], 46.9%. Also, the inhibition is 81.9% in test [7], 39.3% in [8], 72.3% in test [9] and 41.6% in [10].

As for `NC(=O)c1cc(-c2ccc(F)cc2)cc(-c2ccncc2)c1N`, the inhibition is -7.94% in test [1]; 3.29% in [2]; 4.43% in test [3]; 3.43% in test [4]; 5.86% in test [5]; 2.81% in [6]. Moreover, the inhibition in test [7] is 2.85%; in test [8] it was 4.84%; in [9] it was 5.67%; in test [10] it was 3.32%.

Regarding `NS(=O)(=O)c1ccc(N/N=C2\C(=O)Nc3ccc(-c4cnco4)cc32)cc1`, the inhibition was -6.6% in [1]; 1.82% in test [2]; 7.02% in [3]; 3.45% in test [4]; 15.5% in test [5]; 0.98% in test [6]. Besides, the inhibition in test [7] came out at 17.7%; in test [8], 3.05%; in test [9] it was 13.3%; in test [10] it was 0.71%.

Take `CNC(=O)c1cncc(/C=C/c2c(C)cccc2C)c1`: the inhibition was found to be 2.54% in test [1]; 8.21% in test [2]; 50.1% in test [3]; 17.2% in test [4]; 61.5% in test [5]; 16.9% in [6]. The inhibition in test [7] was determined as 63.8%; in test [8], 14.5%; in test [9], 60.2%; in test [10] it was 1.83%.

Take `COc1ccc(-c2ccc3c(NC(=O)C4CC4)n[nH]c3n2)cc1`: the inhibition in test [1] was -4.51%; in [2], 0.71%; in test [3], 9.06%; in test [4], 3.91%; in test [5], 28%; in test [6] it was 1.26%. Further, the inhibition is 27.1% in [7], 0.06% in [8], 13.6% in [9] and 2.42% in test [10].

In the case of `c1ccc(-c2n[nH]cc2-c2ccnc(-c3ccc(OCCN4CCOCC4)cc3)c2)nc1`, the inhibition was 3.66% in [1]; 9.49% in [2]; 47.8% in test [3]; 19.5% in test [4]; 70.9% in test [5]; 22.1% in test [6]. Further, the inhibition in test [7] was determined as 69.1%; in test [8] it was 11.9%; in [9] it was 51.8%; in [10] it was 1.78%.

`Cc1ccc(C(=O)NC(C)C)cc1-c1ccc(C(=O)NCC2CC2)cc1`: the inhibition in [2] is -0.92%; in [3], -0.81%; in [4] it was -1.54%; in [5], -1.16%; in test [6], -0.95%; in [7], 1.25%. The inhibition in [8] was -2.61%; in test [9], -1.55%; in test [10], -1.99%.

Turning to `NS(=O)(=O)c1ccc(Nc2cc(-c3ccc(O)c(F)c3)n[nH]2)cc1`, the inhibition is -3.83% in test [1]; 1.72% in [2]; 14.8% in test [3]; 2.42% in test [4]; 27.3% in test [5]; 4.46% in test [6]. Further, the inhibition in test [7] came to 30.5%; in test [8], 1.52%; in [9], 20%; in test [10], 0.21%.

`COc1ccc2cc(-c3c(-c4ccncc4)nc(-c4ccc([S+](C)[O-])cc4C)n3C)ccc2c1` (centres undefined): the inhibition in test [1] was 1.24%; in test [2], -1.36%; in [3], 5.96%; in test [4], 2.45%; in [5] it was 17.6%; in test [6], 2.12%. For the same molecule, the inhibition worked out at 19.8% in test [7], 2.32% in test [8], 18% in [9] and 9.26% in test [10].

As to `NCc1ccc(-n2c(-c3nonc3N)nc3cnccc32)cc1`, the inhibition in test [1] is -0.18%; in test [2], 3.58%; in test [3] it was 2.62%; in test [4], 5.81%; in test [5] it was 0.32%; in test [6], 3.87%. The inhibition in [7] amounted to 0.32%; in test [8], 4.57%; in [9] it was 1.69%; in test [10] it was 2.95%.

With `Clc1ccc(CNc2nccc(-c3cnn4ncccc34)n2)cc1`, the inhibition in test [1] is -0.19%; in test [2] it was 4.07%; in test [3], 3.72%; in [4], 4.81%; in test [5] it was 5.52%; in test [6], 4.62%. Besides, the inhibition in test [7] is 3.11%; in test [8], 2.33%; in test [9] it was 6.07%; in test [10], 0.52%.

Take `O=C(Nc1n[nH]c2nc(-c3ccc(O)cc3)c(Br)cc12)C1CC1`: the inhibition worked out at 8.5% in test [1]; 21% in [2]; 66.4% in test [3]; 38.5% in test [4]; 81% in test [5]; 37.4% in [6]. Moreover, the inhibition in test [7] is 81%; in test [8], 37.5%; in [9], 82.4%; in [10] it was 43.5%.

As to `CN(C)CCCNc1nccc(-c2c(-c3ccc(F)cc3)nn3cc(C(F)(F)F)ccc23)n1`, the inhibition in [1] is -4.04%; in test [2], 1.96%; in [3], 5.43%; in test [4], 4.54%; in test [5] it was 4%; in [6] it was 4.09%. The inhibition in test [7] is 3.29%; in test [8], 3.28%; in test [9], 5.19%; in test [10] it was 1.28%.

`Fc1ccc(-c2ncn(CCCN3CCOCC3)c2-c2ccncc2)cc1`: the inhibition is -7.59% in test [1]; 0.23% in [2]; 0.13% in test [3]; 0.23% in test [4]; -0.46% in test [5]; -2.27% in test [6]. Also, the inhibition in test [7] was 1.4%; in test [8], -1.12%; in test [9], -0.09%; in test [10], -1.3%.

With `COc1ccc(C2=C(N3CCc4ccccc43)C(=O)NC2=O)cc1`, the inhibition in test [1] is -1.91%; in [2], 3.46%; in test [3] it was 3.94%; in [4], 3.85%; in [5], 5.26%; in test [6], -0.47%. Moreover, the inhibition in [7] turned out to be 7.03%; in test [8] it was 4.56%; in [9] it was 6.15%; in test [10], 3.54%.

Regarding `CS(=O)(=O)CCNCc1ccc(-c2ccc3ncnc(Nc4ccc(OCc5ccccc5)c(Br)c4)c3c2)o1`, the inhibition in test [1] is -7.5%; in test [2] it was 1.35%; in [3], 2.28%; in test [4] it was 4.48%; in [5], 4.61%; in test [6], 0.99%. Moreover, the inhibition was 2.04% in [7], 3.94% in test [8], 4.09% in [9] and 1.53% in [10].
